Data taken from PubChem BioAssay (NCI).
Compounds without any hit were thinned out: in the full panel of roughly 83,000, 20% have a hit.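 How to read the values: 0–100, growth inhibition (40 = 60% inhibited); 0, no net growth; -100 to 0, cell death (-40 = 40% of starting cells died; -100 = all dead).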 A number with no mark means an inactive call. Activity calls are given as the source filed them.

test system: TK-10 renal; assay: NCI-60 one-dose screen, 48 h (100 = growth as untreated, 0 = no growth, -100 = all killed); conditions: 10 µM unless noted
Experimental: Growth inhibition of the TK-10 human tumor cell line is measured as a screen for anti-cancer activity. Cells are grown in 96 well plates and exposed to the test compound for 48 hours. Compounds are tested at a single concentration, which is 10^-5 M for most compounds. The reported endpoint is percent growth (GI% or GIPRCNT), where numbers from 0 - 100% represent growth inhibition, and numbers from -100% - 0 represent cell death. For example, a value of 40 represents 60% growth inhibition. A value of 0 means no net growth occurred over the course of the experiment. A value of -40 indicates 40% of cells at the beginning of the experiment died by the end of the experiment. A value of -100 means all cells are dead at the end of the experiment.
NCI-60 Human Tumor Cell Lines Screen was performed using the standard one-dose NCI protocol, which is described in more detail at https://dtp.cancer.gov/discovery_development/nci-60/default.htm.
Compounds with GIPRCNT values below 10 were considered active. Activity score was based on GIPRCNT using the following formula: […]
Score is 0 for GIPRCNT values of 100 or above, 50 for GIPRCNT values of 0, and 100 for GIPRCNT values of -100.

Structure (SMILES)	growth
c1ccc(OCc2nnc(-c3ccc(Oc4ccccc4)cc3)o2)cc1	103%
N#Cc1c(-c2ccccc2)nc(SCC(=O)Nc2nc(-c3ccc(Cl)cc3)cs2)[nH]c1=O	110%
CCCCCCN(CCCCCC)c1ccc(/C=C2/SC(=O)NC2=O)c(C)c1	108%
CN1CCN(c2ccc(-c3ccc4ncc(C#N)c(Nc5ccc(F)c(Cl)c5)c4c3)cc2)CC1	36.3%
O=C1/C(=C/c2ccc(F)cc2)Sc2c(Br)cccc21	111%
CCOC(=O)NCCc1ccccc1	112%
COc1cccc(-c2nc(-c3ccc(NC(=O)c4ccccc4)cc3)[nH]c2-c2ccnc(Br)c2)c1	59.5%
COc1ccc(-c2conc2-c2ccccc2)cc1	6.72% (active)
CN(C(=O)NCc1cccc(F)c1Cl)[C@H](COC(=O)Nc1cc2ccccc2cn1)CC(O)CO (stereo not given in full)	101%
COc1ccc2nc(NCCCNCCO)c3sc4ccc(F)cc4c(=O)c3c2c1	69.3%
CCCCCCCCCCCCCCCCCCOc1ccc(CC(=O)OCC[N+](C)(C)C)cc1	93.8%
COc1c(N2CC3CCCN(C(C)=O)C3C2)c(F)cc2c(=O)c(C(=O)N[C@H]3C(O)[C@@H](O)C(CO)O[C@H]3O)cn(C3CC3)c12 (stereo not given in full)	105%
CC(C)n1cnc2c(Nc3cccc(Cl)c3)nc(N[C@H]3CCCC[C@@H]3N)nc21	67.4%
Cc1c(C(=O)NCCN2CCOCC2)cn2ncnc(Oc3ccc(NC(=O)Nc4ccc(Cl)c(C(F)(F)F)c4)cc3)c12	32.2%
NC(=O)Nc1ccc2ncnc(Nc3ccc(Cl)cc3)c2c1	26.5%
O=C(COc1ccc(/C=C2\Cc3ccc(Cl)cc3C2=O)cc1)Nc1nc2ccccc2s1	151%
O=C(CS(=O)c1oc(-c2cccs2)nc1S(=O)(=O)c1ccc(Br)cc1)c1ccccc1 (stereo not given)	104%
COc1ccc2sc3c(NCCO)nc4ccccc4c3c(=O)c2c1	103%
O=[N+]([O-])c1ccc(Oc2nc(Nc3ccc(O[C@H]4CO[C@H]5[C@@H]4OC[C@@H]5O)c(Cl)c3)ncc2F)c(Cl)c1	44.5%
CCOc1c(B(O)O)cccc1-c1nc2ccc3[nH]ncc3c2c2c1CCCC2	19.7%

Structure (SMILES)	growth
COc1cc(CNS(=O)(=O)c2ccc(C)cc2)ccc1OCc1cn(-c2ccccc2)nn1	104%
c1cc(NCCc2ccncc2)nc(-n2cnc3ccccc32)c1	86.9%
COc1ccc([C@H]2c3cc(OC)c(OC)cc3C=C(C=O)C2CO)cc1OC (stereo not given in full)	73.4%
COc1cc(C(=O)c2cnc(-c3c[nH]c4cccc(C)c34)[nH]2)cc(OC)c1OC	43.8%
CN1C(=O)CNC(=O)[C@H](NC(=O)c2nc3ccccc3cc2O)CSSC[C@H]1C(=O)NCCCc1nc2ccccc2cc1O	75%
COc1ccc(-c2cc3c4c(nc5ccccc5c4c2)CC(c2cc(OC)c(OC)c(OC)c2)O3)cc1 (stereo not given)	7.8% (active)
CSc1ccc2c(c1)c(CCN)c(C)n2Cc1ccc(Cl)c(Cl)c1	-80.4% (active)
C#Cc1cccc(NC(=O)c2ccc(NC(=O)C=C)cc2)c1	69.9% [8.25 µM]
COc1ccc2c(c1OC)C(=O)O[C@H]2[C@H]1c2c(cc3c(c2OC)OCO3)CCN1C	122%
C=C1CC[C@@]2(C#N)[C@H]3[C@H](CC[C@@H]2C)[C@@H](C)C[C@@H](CC(C)(C)C#N)[C@H]13	50.6%
CNC(=O)c1[nH]cc(-c2ccccc2)c1-c1cc(OC)c2c(c1OC)OCO2	106%
COC(=O)Nc1ccc(-c2nc(-c3cccc(OC)c3)c(-c3ccnc(Br)c3)[nH]2)cc1	77.9%
CCN(CC)S(=O)(=O)c1ccc(NC(=O)CSc2nnc(C)n2-c2ccccc2)cc1	126%
NS(=O)(=O)c1ccc(-n2nc(C(=O)N/N=C\c3ccc(F)cc3)cc2-c2ccc(Br)cc2)cc1	121%
CCN(CC)CCNC(=O)c1cn2ncnc(Oc3ccc(NC(=O)Nc4ccc(Cl)c(C(F)(F)F)c4)cc3)c2c1C	-66% (active)
Cc1[nH]c(C(=O)Nc2ccc(C(=O)NCCN)cc2OC(C)C)c(Cl)c1Cl	-21.6% (active)
CN1CCN(Cc2ccc(NC(=O)c3ccc(C(C)(C)C)c(C#Cc4cnc5cccnn45)c3)cc2C(F)(F)F)CC1	-93.8% (active)
Clc1ccc2c(c1)N(CCCN1CCCC1)c1ccccc1S2	82.9%
COc1ccc(/C=C/c2c(C(=O)/C=C/c3ccc(Cl)cc3)c(C)nc3ccccc23)cc1	56.2%
Cc1nc(/N=C(\N)NC(=O)Nc2ccccc2Cl)sc1C	70.7%
